# Test results: the supplement of paper PMC8728848
# About 410 targets per protein were measured; listed, in parts, are those with the strongest signals and a random draw of the rest.
# Legend:
# Assay in all cases: glycan array binding signal (z-score within array); higher = stronger binding
# Settings in all cases: glycan notation: IUPAC condensed, linker removed
# [1] = target: Fuc(a1-2)Gal(b1-3)GalNAc(b1-3)Gal(a1-4)Gal(b1-4)Glc
# Method in brief: (§1)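 The Consortium for Functional Glycomics database supplied 3228 glycan arrays, of which those lacking an available protein sequence were dropped. The binding signal, a within-array Z-score, was averaged across arrays of the same protein sequence and across linkers. Negative scores can be read as non-binding.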
# [2] = target: Fuc(a1-2)Gal(b1-3)GlcNAc(b1-3)[Neu5Ac(a2-6)Gal(b1-4)GlcNAc(b1-6)]Gal(b1-4)Glc
# Method in brief: as §1
# [3] = target: Fuc(a1-2)Gal(b1-4)GlcNAc(b1-2)Man(a1-3)[Fuc(a1-2)Gal(b1-4)GlcNAc(b1-2)Man(a1-6)]Man(b1-4)GlcNAc(b1-4)GlcNAc
# Method in brief: as §1
# [4] = target: Fuc(a1-2)[Gal(a1-3)]Gal(b1-4)GlcNAc
# Method in brief: as §1
# [5] = target: Fuc(a1-2)[Gal(a1-3)]Gal(b1-4)GlcNAc(b1-2)Man(a1-3)[Fuc(a1-2)[Gal(a1-3)]Gal(b1-4)GlcNAc(b1-2)Man(a1-6)]Man(b1-4)GlcNAc(b1-4)GlcNAc
# Method in brief: as §1
# [6] = target: Fuc(a1-2)[Gal(a1-3)]Gal(b1-4)GlcNAc(b1-2)Man(a1-3)[Fuc(a1-2)[Gal(a1-3)]Gal(b1-4)GlcNAc(b1-2)Man(a1-6)]Man(b1-4)GlcNAc(b1-4)[Fuc(a1-6)]GlcNAc
# Method in brief: as §1
# [7] = target: Fuc(a1-2)[GalNAc(a1-3)]Gal
# Method in brief: as §1
# [8] = target: Fuc(a1-2)[GalNAc(a1-3)]Gal(b1-3)GlcNAc(b1-2)Man(a1-3)[Fuc(a1-2)[GalNAc(a1-3)]Gal(b1-3)GlcNAc(b1-2)Man(a1-6)]Man(b1-4)GlcNAc(b1-4)GlcNAc
# Method in brief: as §1
# [9] = target: Fuc(a1-2)[GalNAc(a1-3)]Gal(b1-3)GlcNAc(b1-2)Man(a1-3)[Fuc(a1-2)[GalNAc(a1-3)]Gal(b1-3)GlcNAc(b1-2)Man(a1-6)]Man(b1-4)GlcNAc(b1-4)[Fuc(a1-6)]GlcNAc
# Method in brief: as §1
# [10] = target: Fuc(a1-2)[GalNAc(a1-3)]Gal(b1-4)GlcNAc(b1-2)Man(a1-3)[Fuc(a1-2)[GalNAc(a1-3)]Gal(b1-4)GlcNAc(b1-2)Man(a1-6)]Man(b1-4)GlcNAc(b1-4)GlcNAc
# Method in brief: as §1
# [11] = target: Fuc(a1-2)[GalNAc(b1-3)]Gal
# Method in brief: as §1
# [12] = target: Fuc(a1-3)[Gal(b1-4)]GlcNAc
# Method in brief: as §1
# [13] = target: Fuc(a1-3)[Gal(b1-4)]GlcNAc(b1-2)Man(a1-3)[Fuc(a1-3)[Gal(b1-4)]GlcNAc(b1-2)Man(a1-6)]Man(b1-4)GlcNAc(b1-4)GlcNAc
# Method in brief: as §1
# [14] = target: Fuc(a1-3)[Gal(b1-4)]GlcNAc(b1-3)Gal(b1-3)[Fuc(a1-4)]GlcNAc
# Method in brief: as §1
# Gal(a1-4)Gal(b1-4)GlcNAc = target: Gal(a1-4)Gal(b1-4)GlcNAc
# Method in brief: as §1
# Gal(b1-3)GlcNAc = target: Gal(b1-3)GlcNAc
# Method in brief: as §1
# [15] = target: Gal(b1-3)GlcNAc(b1-2)Man(a1-3)[GlcNAc(b1-4)][Gal(b1-3)GlcNAc(b1-2)Man(a1-6)]Man(b1-4)GlcNAc(b1-4)GlcNAc
# Method in brief: as §1
# [16] = target: Gal(b1-3)GlcNAc(b1-3)Gal(b1-3)GlcNAc
# Method in brief: as §1
# [17] = target: Gal(b1-3)GlcNAc(b1-3)Gal(b1-4)GlcNAc(b1-2)[Gal(b1-3)GlcNAc(b1-3)Gal(b1-4)GlcNAc(b1-6)]Man(a1-6)[Gal(b1-3)GlcNAc(b1-3)Gal(b1-4)GlcNAc(b1-2)Man(a1-3)]Man(b1-4)GlcNAc(b1-4)[Fuc(a1-6)]GlcNAc
# Method in brief: as §1
# [18] = target: Gal(b1-3)GlcNAc(b1-3)Gal(b1-4)GlcNAc(b1-6)[Gal(b1-3)GlcNAc(b1-3)]Gal(b1-4)Glc
# Method in brief: as §1
# [19] = target: Gal(b1-3)GlcNAc(b1-3)Gal(b1-4)[Fuc(a1-3)]GlcNAc(b1-6)[Gal(b1-3)GlcNAc(b1-3)]Gal(b1-4)Glc
# Method in brief: as §1
# [20] = target: Gal(b1-3)[Fuc(a1-4)]GlcNAc(b1-6)GalNAc
# Method in brief: as §1
# Gal(b1-4)GlcNAc(b1-2)Man = target: Gal(b1-4)GlcNAc(b1-2)Man
# Method in brief: as §1
# [21] = target: Gal(b1-4)GlcNAc(b1-3)Gal(b1-4)GlcNAc(b1-3)Gal(b1-4)GlcNAc(b1-2)[Gal(b1-4)GlcNAc(b1-3)Gal(b1-4)GlcNAc(b1-3)Gal(b1-4)GlcNAc(b1-6)]Man(a1-6)[Gal(b1-4)GlcNAc(b1-3)Gal(b1-4)GlcNAc(b1-3)Gal(b1-4)GlcNAc(b1-2)Man(a1-3)]Man(b1-4)GlcNAc(b1-4)[Fuc(a1-6)]GlcNAc
# Method in brief: as §1
# [22] = target: Gal(b1-4)GlcNAc(b1-3)Gal(b1-4)GlcNAc(b1-3)Gal(b1-4)GlcNAc(b1-3)Gal(b1-4)GlcNAc(b1-2)[Gal(b1-4)GlcNAc(b1-3)Gal(b1-4)GlcNAc(b1-3)Gal(b1-4)GlcNAc(b1-3)Gal(b1-4)GlcNAc(b1-6)]Man(a1-6)[Gal(b1-4)GlcNAc(b1-3)Gal(b1-4)GlcNAc(b1-3)Gal(b1-4)GlcNAc(b1-3)Gal(b1-4)GlcNAc(b1-2)Man(a1-3)]Man(b1-4)GlcNAc(b1-4)[Fuc(a1-6)]GlcNAc
# Method in brief: as §1
binder,measurement,setting,value
PX9937F-bfa-516-16-516 (Bacteroides fragilis) (protein) LDIDPTSSIADSNYWKTEAQFSTFNVGLHALLRECSFNFFLLGEPRADIYGDVPFGGEATQGMERLPFNTINKENTGISNFAGMYKVINQINLMIAKTKETTVLSEAGKNYYLGEAYGMRAYLYFHLLRSWGDVILYLDYTNGASLDLSNLSKAASPAEEVMKQIKEDITASEKGFGSDYSFKYGRYYWSMAATQMLKGEVYLWSGRQMGGGTADYTTAKTALQSIVSNANVSLQDDFSKVFAYNNKDNSEIIFSIRNAKDEYNMWDDRFRQNLVPQQAYMTSTYCNKEGVSFKDLPEGQLNGLIRLQIRYDLYNKAFRDGDTRKDASMTAVYQKQQDGTVKYIAPFCNKYQGVLLDGASQRSFLNDYPIYRYADCLLLLAEAKALLGEDPTAEINQVRERAYGKEFFEANKATLAYPNDKGDFYTDNKYMSGDEDPLEAILKERMREFMFEGKRWYDLRLLGADYVTKRTSAVATRLLWPINESVLTDNPALKQTPGYQN,glycan array binding signal (z-score),[1],0.493
same,glycan array binding signal (z-score),[2],-0.097
same,glycan array binding signal (z-score),[3],-0.256
same,glycan array binding signal (z-score),[4],-0.012
same,glycan array binding signal (z-score),[5],1.48
same,glycan array binding signal (z-score),[6],-0.006
same,glycan array binding signal (z-score),[7],-0.222
same,glycan array binding signal (z-score),[8],-0.141
same,glycan array binding signal (z-score),[9],-0.135
same,glycan array binding signal (z-score),[10],2.69
same,glycan array binding signal (z-score),[11],1.64
same,glycan array binding signal (z-score),[12],-0.071
same,glycan array binding signal (z-score),[13],-0.045
same,glycan array binding signal (z-score),[14],-0.161
same,glycan array binding signal (z-score),Gal(a1-4)Gal(b1-4)GlcNAc,-0.077
same,glycan array binding signal (z-score),Gal(b1-3)GlcNAc,-0.207
same,glycan array binding signal (z-score),[15],0.179
same,glycan array binding signal (z-score),[16],-0.041
same,glycan array binding signal (z-score),[17],7.79
same,glycan array binding signal (z-score),[18],-0.142
same,glycan array binding signal (z-score),[19],-0.388
same,glycan array binding signal (z-score),[20],1.88
same,glycan array binding signal (z-score),Gal(b1-4)GlcNAc(b1-2)Man,-0.006
same,glycan array binding signal (z-score),[21],4.38
same,glycan array binding signal (z-score),[22],3.95
